Our source for the outcome and AC50 values is PubChem BioAssay (EPA / NIEHS).

Results filed as inconclusive are left out. Where a structure was tested more than once in an assay, its records may differ in their call. The source made the active and inactive calls. How the source made its calls: active means hit-call score of the fitted dose curve at least 0.9, where 1 is the maximum; inconclusive means response in the unintended direction; inactive means score below 0.9.

In general, AC50 refers to the midpoint of the concentration-response curve, whichever way the signal moves.

Sequence of Glucocorticoid receptor (Homo sapiens) (P04150 whole entry, looked up): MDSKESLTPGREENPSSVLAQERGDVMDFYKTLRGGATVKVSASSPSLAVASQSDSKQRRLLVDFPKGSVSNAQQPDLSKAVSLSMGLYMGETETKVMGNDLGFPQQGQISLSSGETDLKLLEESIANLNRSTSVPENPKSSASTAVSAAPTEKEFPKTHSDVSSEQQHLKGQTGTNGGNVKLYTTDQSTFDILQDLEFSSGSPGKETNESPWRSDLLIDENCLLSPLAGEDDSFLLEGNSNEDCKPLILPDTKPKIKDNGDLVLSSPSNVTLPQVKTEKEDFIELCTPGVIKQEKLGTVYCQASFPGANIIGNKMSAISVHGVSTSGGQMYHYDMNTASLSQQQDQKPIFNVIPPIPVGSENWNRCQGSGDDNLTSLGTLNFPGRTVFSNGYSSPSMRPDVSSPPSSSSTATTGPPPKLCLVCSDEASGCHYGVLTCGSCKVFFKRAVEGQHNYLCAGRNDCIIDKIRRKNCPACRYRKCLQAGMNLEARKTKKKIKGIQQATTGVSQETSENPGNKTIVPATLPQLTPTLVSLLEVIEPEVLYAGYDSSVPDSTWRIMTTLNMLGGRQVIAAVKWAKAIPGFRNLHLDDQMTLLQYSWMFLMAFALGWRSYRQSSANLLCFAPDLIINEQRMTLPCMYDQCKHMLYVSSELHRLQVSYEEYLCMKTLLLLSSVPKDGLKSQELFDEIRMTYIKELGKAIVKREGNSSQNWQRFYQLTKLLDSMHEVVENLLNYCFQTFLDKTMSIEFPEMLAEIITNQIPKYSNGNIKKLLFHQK

One test has as its target Glucocorticoid receptor (Homo sapiens) (UniProt P04150). Nature of the test: NVS_NR_hGR: NovaScreen (NVS) Nuclear Receptor Binding Assay for human Glucocorticoid Receptor (GR) (AID 2283363).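 On AC50: activity is loss of specific radioligand binding signal relative to DMSO.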 In a few lines: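 Filter scintillation readout of tritiated/iodinated radioligand displaced by test chemical; cell-free extracted protein; 16 h. DMSO = negative control/baseline. Duplicate single-point 25 uM screen, then concentration-response on actives.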
Take `CCNc1nc(Cl)nc(NCC)n1`: the molecule was called inactive. Consider `OC(c1ccc(Cl)cc1)(c1cncnc1)c1ccccc1Cl` (configuration not stated), for which the AC50 was 8.34 µM (active). Regarding `CCOC(=O)CC(SP(=S)(OC)OC)C(=O)OCC` (configuration not stated), the call was inactive.

For the molecule `CO/C=C(/C(=O)OC)c1ccccc1Oc1cc(Oc2ccccc2C#N)ncn1`, the result was inactive. Same read-out and setting: then `CCCN(CCC)c1c([N+](=O)[O-])cc(S(N)(=O)=O)cc1[N+](=O)[O-]`, with “inactive”. As for `CNC(=O)ON=CC(C)(C)SC`, the molecule was called inactive. As for `COC(=O)N(OC)c1ccccc1COc1ccn(-c2ccc(Cl)cc2)n1`, the AC50 was 2.01 µM (active).

For the molecule `CC1COC(Cn2cncn2)(c2ccc(Oc3ccc(Cl)cc3)cc2Cl)O1` (configuration not stated), the half-maximal activity concentration (AC50) was 1.89 µM (active).

In the next test the target is Nuclear receptor subfamily 1 group I member 2 (Homo sapiens) (UniProt O75469). The test can be described thus: NVS_NR_hPXR: NovaScreen (NVS) Nuclear Receptor Binding Assay for human Pregnane X Receptor (PXR) (AID 2283365).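 Further: a drop in FRET signal versus DMSO baseline means the compound binds.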 As to the method: NVS_NR_hPXR is a biochemical, single-readout assay that uses extracted gene-proteins in a cell-free assay. Measurements were taken 2 hours after chemical dosing in a 384-well plate.NVS_NR_hPXR is one of one assay component(s) measured or calculated from the NVS_NR_hPXR assay. It is designed to make measurements of fluorescent resonance energy transfer, a form of binding reporter, as detected with fluorescent resonance energy transfer signals by Time-Resolved Fluorescence Resonance Energy Transfer (TR-FRET) technology.Data from the assay component NVS_NR_hPXR was analyzed into 1 assay endpoint. This assay endpoint, NVS_NR_hPXR, was analyzed in the positive analysis fitting direction relative to DMSO as the negative control and baseline of activity. Using a type of binding reporter, loss-of-signal activity can be used to understand changes in the binding as they relate to the gene NR1I2. Furthermore, this assay endpoint can be referred to as a primary readout, because the performed assay has only produced 1 assay endpoint. To generalize the intended target to other relatable targets, this assay endpoint is annotated to the nuclear receptor intended target family, where the subfamily is non-steroidal.
Sequence of Nuclear receptor subfamily 1 group I member 2 (Homo sapiens) (O75469 whole entry, looked up): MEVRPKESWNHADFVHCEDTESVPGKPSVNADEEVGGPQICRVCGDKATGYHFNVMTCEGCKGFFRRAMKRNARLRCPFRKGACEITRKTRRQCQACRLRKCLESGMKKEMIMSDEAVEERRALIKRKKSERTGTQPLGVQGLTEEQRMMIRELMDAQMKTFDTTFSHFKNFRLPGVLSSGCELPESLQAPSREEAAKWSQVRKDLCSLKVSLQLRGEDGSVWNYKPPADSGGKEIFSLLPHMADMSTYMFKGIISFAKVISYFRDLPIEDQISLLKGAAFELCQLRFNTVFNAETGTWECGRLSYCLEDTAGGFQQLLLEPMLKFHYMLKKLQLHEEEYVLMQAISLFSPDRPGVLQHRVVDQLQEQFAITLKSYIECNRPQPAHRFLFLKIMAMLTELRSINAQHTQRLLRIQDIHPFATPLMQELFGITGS
Binding assays used specific radioligands (tritiated, iodinated) with non-radioactive competitive displacement ligands in agonist or antagonist protocols (as indicated) and various reference compounds and inhibitors to titrate specific binding to receptors and transporters. Most enzyme assays (CYPs, kinases, phosphatases, proteases, HDACs) used recombinant protein and specific substrates (fluorescence mostly, some colorimetric and radioactive) and inhibitors, followed by a biochemical separation of substrate and product. All assays for the biochemical HTS were initially run in duplicate at a single concentration (10 uM for CYP450 assays and 25 uM for all others). […] Each assay was run with positive and negative controls, and concurrent controls on every plate. The follow-up (secondary) screen tested active chemical-pairs in concentration series, as well as a few additional assays not tested in the primary screen, some selected negative inactives, and several cases re-run in the concentration series for confirmatory purposes.
With `CCCC1COC(Cn2cncn2)(c2ccc(Cl)cc2Cl)O1` (configuration not stated), the call was inactive. On the same count and under the same terms, for `CNC(=S)S` the value was “inactive”; for `C=CCC1=C(C)[C@@H](OC(=O)[C@@H]2[C@@H](C=C(C)C)C2(C)C)CC1=O`, “inactive”; for `CCCCOC(=O)c1ccccc1C(=O)OCCCC`, “inactive”. Still for that read-out and setting: then `COc1ccc(C(c2ccc(OC)cc2)C(Cl)(Cl)Cl)cc1`, with “inactive”. On to `CON(C)C(=O)Nc1ccc(Cl)c(Cl)c1`, for which the outcome was inactive. As to `Oc1ccccc1-c1ccccc1`, the AC50 is 15.7 µM (active).

For `CO/C=C(/C(=O)OC)c1ccccc1Oc1cc(Oc2ccccc2C#N)ncn1`, the result was inactive.

In the case of `CCCN(CCC)c1c([N+](=O)[O-])cc(S(N)(=O)=O)cc1[N+](=O)[O-]`, the half-maximal activity concentration (AC50) was 6.68 µM (active).
